# From PubChem BioAssay
# Test system: Wnt5a (protein binding on small-molecule microarray)
# Assay: small molecules binding Wnt5a protein – biophysical, small-molecule microarray, 635/667 nm fluorescence, primary screen (AID 1142);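 further: fluorescence read at 667 nm with signal to noise per printed feature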
# Conditions: 635 nm fluorescence, higher = more signal
row,Structure (SMILES),composite z-score
1,CCOC(=O)[C@H](Cc1ccccc1)NC(=O)CCC1CC(OC(=O)NCc2ccc3c(c2)OCO3)CC2(CCCC(COC(=O)NCCOC)O2)O1 (stereo not given in full),0.274
2,CCOC(=O)[C@H](Cc1ccccc1)NC(=O)CCC1CC(OC(=O)NCc2ccc3c(c2)OCO3)CC2(CCCC(COC(=O)NCCCN3CCCC3=O)O2)O1 (stereo not given in full),0.0512
3,COC(=O)[C@H](C)NC(=O)CCC1CC(OC(=O)NCCc2ccc(F)cc2)CC2(CCCC(COC(=O)NCCOc3ccccc3)O2)O1 (stereo not given in full),0.399
4,O=C1CCCC=C1C(O)C1CCCCC1 (stereo not given),-0.028
5,CCOC(=O)NN=C1C[C@@H](O)[C@@H](O)[C@@H]2[C@@H]3C(=O)N(c4ccc(F)cc4F)C(=O)[C@@H]3CC[C@H]12,0.199
6,CC(=O)OC[C@H]1O[C@H](CC=NO[C@@H](C)c2cc(-c3c(C)cc(C)cc3C)no2)C=C[C@@H]1OC(C)=O,-0.184
7,CCOC(=O)CCN1C(=O)[C@H]2[C@H]3[C@H](O)[C@H](O)CC(=NO[C@@H]4O[C@H](CO)[C@@H](O)[C@H](O)[C@H]4O)[C@H]3CC[C@H]2C1=O,-0.167
8,CCOC(=O)[C@H](CC(C)C)NC(=O)CCC1CC(OC(=O)NCCc2ccc(F)cc2)CC2(CCCC(COC(=O)NCc3cccc(C(F)(F)F)c3)O2)O1 (stereo not given in full),0.0465
9,C[C@H]1CC[C@@H](C(=O)O)N[C@@H]1c1cccc(N2CCCC2=O)c1,0.0767
10,CC(=O)OC[C@H]1O[C@@H](ON=C2[C@H]3CCn4c(=O)n(-c5ccccc5)c(=O)n4[C@H]3[C@H](O)[C@@H]3O[C@H]23)[C@H](OC(C)=O)[C@@H](OC(C)=O)[C@@H]1OC(C)=O,0.196
